Some test systems named below: DU-145 prostate; K-562 leukemia; MALME-3M melanoma; MDA-MB-231 breast; RXF 393 renal; SF-268 CNS; SF-295 CNS; SF-539 CNS; UACC-257 melanoma; M14 melanoma.
Common to all, as to test: NCI-60 one-dose screen, 48 h (100 = growth as untreated, 0 = no growth, -100 = all killed)
Common to all, as to conditions: 10 µM unless noted

The values below come from PubChem BioAssay (NCI).

Molecules are shown by their SMILES. The panel holds about 83,000 compounds, 20% with a hit somewhere; the sample as a whole holds those more often.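 Plates (96-well) were seeded with cells, treated with compound at one concentration, and incubated for 48 hours before percent growth was determined.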 A number with no mark means an inactive call. Active and inactive are the calls of the source. How the source made its calls: active means growth percent below 10; inactive means the rest.

As to `CCCCn1c(=O)c2c(nc(NCCc3ccc(O)c(O)c3)n2CCC)n(CCCC)c1=O`, the growth in the experiment with DU-145 prostate is 74.8%; with K-562 leukemia, 37.7%; with MALME-3M melanoma, 101%; with MDA-MB-231 breast it was 58.6%; in the experiment with RXF 393 renal, 66.3%; with SF-268 CNS, 74.6%. The growth in the experiment with SF-295 CNS is 94.7%; with SF-539 CNS, 87.7%; in the experiment with UACC-257 melanoma it was 89.6%; in the experiment with M14 melanoma, 75.9%.

On to `Cc1cc(C)c2c(-c3nnc(N)s3)cc(=O)oc2c1`, for which the growth with DU-145 prostate was 108%; in the experiment on K-562 leukemia, 93%; in the experiment with MALME-3M melanoma, 106%; in the experiment on MDA-MB-231 breast, 101%; with RXF 393 renal it was 109%; in the experiment with SF-268 CNS it was 99.9%. Moreover, the growth was 98.7% in the experiment on SF-295 CNS, 90.5% in the experiment on SF-539 CNS, 107% in the experiment on UACC-257 melanoma and 104% in the experiment on M14 melanoma.

Consider `NS(=O)(=O)c1cnccc1Sc1ccncc1S(N)(=O)=O`, for which the growth in the experiment on DU-145 prostate is 102%; in the experiment on K-562 leukemia it was 76.3%; in the experiment on MALME-3M melanoma, 91.1%; with MDA-MB-231 breast it was 111%; with RXF 393 renal it was 108%; with SF-268 CNS, 107%. The growth in the experiment on SF-295 CNS was 130%; in the experiment on SF-539 CNS, 93%; with UACC-257 melanoma it was 111%; in the experiment with M14 melanoma, 100%.

On to `Nc1nc(N)c2c(n1)NC(c1ccccc1)C1CCc3ccccc3C1=N2` (stereo not given), for which the growth in the experiment on DU-145 prostate is 49.1%; in the experiment with K-562 leukemia it was 12.1%; in the experiment with MALME-3M melanoma, 15.3%; with MDA-MB-231 breast it was 64.6%; with RXF 393 renal it was 84.7%; in the experiment with SF-268 CNS, 62.7%. Also, the growth in the experiment on SF-295 CNS was 17%; in the experiment on SF-539 CNS it was 47.8%; in the experiment on UACC-257 melanoma, 19.7%; with M14 melanoma it was 53.2%.

For `COc1ccc(C(=O)/C=C/c2c(C(F)(F)F)nc3sccn23)cc1OC`, the growth with DU-145 prostate is -24.6% (active); with K-562 leukemia, -15.1% (active); in the experiment on MALME-3M melanoma, 71.4%; in the experiment with MDA-MB-231 breast, 36.8%; with RXF 393 renal, 39.1%; in the experiment on SF-268 CNS it was 15.4%. The growth in the experiment on SF-295 CNS is -9.31% (active); in the experiment on SF-539 CNS, -5.52% (active); with UACC-257 melanoma, 56.8%; in the experiment with M14 melanoma, 28.5%.

`CC(C)(C)n1cc(-c2ccnc(NCCCNS(=O)(=O)c3ccccc3)c2)c(-c2ccccc2)n1`: the growth was 83.7% with DU-145 prostate; 21.2% in the experiment with K-562 leukemia; 82.7% in the experiment on MALME-3M melanoma; 72% in the experiment on MDA-MB-231 breast; 62% in the experiment with RXF 393 renal; 93.1% in the experiment with SF-268 CNS. The growth with SF-295 CNS was 63.2%; with SF-539 CNS it was 66.4%; in the experiment with UACC-257 melanoma it was 77.9%; in the experiment with M14 melanoma, 67.1%.

As to `COC(=O)[C@]12CC[C@@H](C)[C@H](C)[C@@H]1C1=CC[C@@H]3[C@@]4(C)C(C=O)=C[C@@](C)(CO)[C@@H]4[C@H](O)C[C@@]3(C)[C@]1(C)CC2`, the growth in the experiment with DU-145 prostate was -30% (active); with K-562 leukemia it was 6.68% (active); with MALME-3M melanoma, -70.7% (active); in the experiment with MDA-MB-231 breast it was -47.6% (active); in the experiment on RXF 393 renal, -82% (active); with SF-268 CNS, -0.0873% (active). For the same compound, the growth with SF-295 CNS was -15.6% (active); in the experiment with SF-539 CNS it was -44% (active); in the experiment with UACC-257 melanoma, -48.4% (active); with M14 melanoma, -51.5% (active).

As for `COc1cccc(-c2nc3sccn3c2-c2ccnc(NCCNS(=O)(=O)c3cccc(F)c3)c2)c1`, the growth in the experiment on DU-145 prostate is 29.7%; with K-562 leukemia, 19%; in the experiment with MALME-3M melanoma, 46.6%; with MDA-MB-231 breast it was 64.6%; with RXF 393 renal, 39.9%; with SF-268 CNS, 37.8%. Also, the growth was 15.5% in the experiment on SF-295 CNS, 70.7% with SF-539 CNS, 44.6% in the experiment on UACC-257 melanoma and 33.3% with M14 melanoma.

As for `Cc1cc[c-]cc1.Fc1c[c-]c(-c2ccccn2)c(F)c1.[Pt+2].c1ccc(P(C[PH+](c2ccccc2)c2ccccc2)c2ccccc2)cc1`, the growth in the experiment on DU-145 prostate is 17.5%; in the experiment on K-562 leukemia, 8.02% (active); in the experiment with MALME-3M melanoma, -15.8% (active); in the experiment on MDA-MB-231 breast, -9.05% (active); with RXF 393 renal, 23.1%; in the experiment with SF-268 CNS it was 9.02% (active). For the same compound, the growth was 6.93% (active) in the experiment with SF-295 CNS, 21.5% in the experiment with SF-539 CNS, -12.1% (active) in the experiment with UACC-257 melanoma and 22% in the experiment with M14 melanoma.

As to `O=C1/C(=C/c2ccccc2)CCc2nc3ccccc3c(/C=C/c3ccc(Cl)cc3)c21`, the growth in the experiment with DU-145 prostate is 98.1%; with K-562 leukemia, 82%; in the experiment with MALME-3M melanoma it was 105%; with MDA-MB-231 breast, 86.6%; in the experiment with RXF 393 renal, 96.3%; with SF-268 CNS it was 87.5%. The growth was 96.3% with SF-295 CNS, 99.3% in the experiment on SF-539 CNS, 82.8% in the experiment with UACC-257 melanoma and 86.6% in the experiment on M14 melanoma.

For the compound `N=c1sc(Cc2ccc(Cl)cc2)cn1CC(=O)c1ccc(F)cc1`, the growth is 78.3% in the experiment on DU-145 prostate; 25.6% with K-562 leukemia; 87.4% in the experiment on MALME-3M melanoma; 79.7% in the experiment with MDA-MB-231 breast; 82.3% in the experiment on RXF 393 renal; 81.8% in the experiment on SF-268 CNS. Also, the growth is 64.7% with SF-295 CNS, 85.5% in the experiment on SF-539 CNS, 77.5% with UACC-257 melanoma and 43.1% in the experiment with M14 melanoma.

For the compound `COc1ccc(C2=NN(C(=O)c3cc(OC)c(OC)c(OC)c3)C(c3ccc(Cl)cc3)C2)cc1OC` (stereo not given), the growth in the experiment on DU-145 prostate is 7.23% (active); in the experiment on K-562 leukemia it was 4.27% (active); in the experiment on MALME-3M melanoma it was 63.1%; with MDA-MB-231 breast, 47.6%; in the experiment with RXF 393 renal, 22.6%; in the experiment with SF-268 CNS it was 37.6%. In addition, the growth with SF-295 CNS was -4.6% (active); in the experiment on SF-539 CNS, -3.19% (active); in the experiment with UACC-257 melanoma, 54.5%; in the experiment with M14 melanoma it was 6.09% (active).
